The text below walks through data of PubChem BioAssay AID441 (NMMLSC, 2006).

The campaign covered roughly 24,000 compounds. About 70 (0.3%) were called active. This is one part of a sample in which actives are shown more often than they occur. Unmarked numbers belong to inactive results. Cut-off read from the data, not from the text of the source: active = inhibition above about 30%; inconclusive = no clear call, values can overlap the other calls; inactive = below that.

Chain of N-formyl peptide receptor 2 (Homo sapiens) (P25090 whole entry, looked up): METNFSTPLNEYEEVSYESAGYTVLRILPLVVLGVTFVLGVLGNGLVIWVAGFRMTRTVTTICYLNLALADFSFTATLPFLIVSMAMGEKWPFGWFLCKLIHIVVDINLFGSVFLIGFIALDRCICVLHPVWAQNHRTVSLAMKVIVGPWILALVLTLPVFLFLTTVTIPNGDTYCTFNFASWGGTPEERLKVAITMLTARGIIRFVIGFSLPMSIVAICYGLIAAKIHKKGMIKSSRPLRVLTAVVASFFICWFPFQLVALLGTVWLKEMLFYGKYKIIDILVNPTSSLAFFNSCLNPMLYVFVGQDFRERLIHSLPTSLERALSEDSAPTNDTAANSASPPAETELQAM

This assay addresses N-formyl peptide receptor 2 (Homo sapiens) (UniProt P25090). Kind of assay: small molecules displacing FPRL1 fluorescent ligand – cell-based, FPR counter-screen, flow cytometry, primary screen (AID 441).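 Note: 0% = buffer alone and 100% = receptor blocker peptide.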 As to conditions: FPRL1-expressing cells, fluorescent ligand binding inhibition, stronger effect = higher value, concentration not given here.
In the case of `CCOC(=O)CNC(=O)CN1C(=O)CCSc2ccccc21`, the inhibition (usually the change of the read-out against control, counted positive when it falls) is -6.4%.
In the case of `NC(=O)CCCC1=NS(=O)(=O)c2ccccc2N1` it was -3.9%; in that of `CCOc1ccc(C(CC(=O)O)NC(=O)COc2ccccc2)cc1` (configuration not stated), 0.6%; in that of `O=C(COC(=O)C12CC3CC(CC(C3)C1)C2)NCc1ccco1`, 0.4%.
For `COc1ccc(Cc2nnc(NC(=O)Cc3cccs3)s2)cc1`, the inhibition was -1.5%.
The result for `CN(Cc1ccccc1)C(=O)CCNC(=O)Cn1cnc2ccccc2c1=O` reads -4.8%; that for `CCOc1ccc(OCC)c(NC(=O)CN(C)S(=O)(=O)c2cccc3nsnc23)c1`, -4.8%; that for `CCCS(=O)(=O)N1CCC(C(=O)NCCCN(C)Cc2ccccc2)CC1`, -2.9%.
`CCOc1ccccc1NC(=O)C1CCN(S(=O)(=O)c2c(C)nn(C)c2C)CC1`: the inhibition is -6.7%.
The result for `Cc1nc2ccccc2c2oc(C(=O)NCC3CCCO3)cc12` (configuration not stated) reads 3.5%; that for `C/C(N)=C(\C#N)C(=O)NCCc1ccccn1`, -4.6%.
In the case of `Cn1c(=O)cc(SCC(=O)N2CCN(C(=O)c3ccco3)CC2)c2ccccc21` it was -1.6%; in that of `CCCS(=O)(=O)N1CCCC(C(=O)NCCN2CCCCC2C)C1` (configuration not stated), 3.4%; in that of `O=C(CC1Oc2ccccc2NC1=O)NCCCN1CCN(Cc2ccccc2)CC1` (configuration not stated), -1.8%.
The result for `CCOC(=O)c1nc(-c2ccc3c(c2)OCO3)[nH]c1C` reads -7.4%; that for `O=C(O)Cc1ccc(NC(=O)C2CCCCC2C(=O)O)cc1` (configuration not stated), -3.1%; that for `CCOC(=O)N1CCC(Nc2c(NCCN3CCN(c4cccc(Cl)c4)CC3)c(=O)c2=O)CC1`, 8%.
In the case of `Cn1c(CNC(=O)C(C)(C)C)nc2ccccc21`, the inhibition is -0.3%.
In the case of `CCCn1cc(SCC(N)=O)c2ccccc21` it was 0.9%; in that of `Cn1c(=O)c2[nH]c(NCC3CCCO3)nc2n(-c2ccccc2)c1=O` (configuration not stated), -0.4%; in that of `CCOC(=O)Nc1ccccc1N1C(=O)c2ccccc2C1=O`, -0.1%.
The result for `O=C1CC(c2cccc(F)c2)C2=C(CCCC2=O)N1` (configuration not stated) reads 4.1%; that for `CCOc1nc(OCC)nc(-n2cc(-c3ccccc3)nn2)n1`, 3%.
As for `O=C(NCc1cccs1)c1ccc2c(c1)ncn2C1CCCC1`, the inhibition was 2.8%.
In the case of `Cc1cc(C)cc(N(CC(=O)NCC2CCCO2)S(=O)(=O)c2c(C)noc2C)c1` (configuration not stated) it was 3.6%; in that of `CCOc1ccccc1NC(=O)c1cc(S(=O)(=O)N2CCC3(CC2)OCCO3)ccc1F`, -14.8%; in that of `COc1ccc(C2/C(=C(/O)c3ccccc3)C(=O)C(=O)N2c2ncccn2)cc1OC` (configuration not stated), -2.7%.
The result for `CN(C)S(=O)(=O)c1ccc(Oc2ccc(S(=O)(=O)N(C)C)cc2)cc1` reads 0.3%.
As for `CCN(CCCNC(=O)C1CCN(S(=O)(=O)c2cnc[nH]2)CC1)c1ccccc1`, the inhibition is -1.3%.
The result for `O=C(CCN1C(=O)c2ccccc2C1=O)NCCN1CCOCC1` reads 3.1%; that for `CCOC(=O)c1cccc(NC(=O)CN(c2ccc(C)cc2)S(=O)(=O)c2c(C)noc2C)c1`, -3%; that for `c1ccc(CCn2nnnc2CN2CCN(C3CCCC3)CC2)cc1`, -2.3%.
The result for `O=C(NCCCN1CCN(Cc2ccccc2)CC1)C1CCN(S(=O)(=O)N2CCCC2)CC1` reads 2%.
As to `CCn1ncc(Br)c1C(=O)Nc1cc(C)ccc1F`, the inhibition was -0.1%.
`CCOc1cccc(/C(O)=C2/C(=O)C(=O)N(CCOC)C2c2ccncc2)c1` (configuration not stated): the inhibition is -3.8%.
With `CCOC(=O)N1CCN(C(=O)c2cnc3n(c2=O)CCS3)CC1`, the inhibition was -0.5%.
Regarding `COCCN1C(=O)c2oc3c(C)cc(C)cc3c(=O)c2C1c1cccc(O)c1` (configuration not stated), the inhibition is -10.9%.
The result for `COc1ccc(NS(=O)(=O)c2ccc(NC(C)=O)cc2)cc1OC` reads 6%.
As to `O=C(CN1C(=O)CCS(=O)(=O)c2ccccc21)NCc1ccc(F)cc1`, the inhibition was 1.5%.
Take `CN1C(=O)c2ccccc2C(C(=O)NCCCN2CCCC2)C1c1c[nH]c2ccccc12` (configuration not stated): the inhibition is -4.5%.
In the case of `Cc1cc(NC(=O)c2cc(-c3cccs3)on2)nn1Cc1ccc(Cl)cc1` it was 2%; in that of `COc1cccc(CN2C(=O)CCC2(C)C(=O)NC2CCCCCC2)c1` (configuration not stated), 7.7%.
With `CCOc1ccc(-c2nnn(CC(=O)N3CCN(c4ccc(F)cc4)CC3)n2)cc1OCC`, the inhibition is -1.6%.
The result for `COCCCN(C(=O)Cn1ncc2c(=O)oc3ccc(C)cc3c21)C(C)c1ccncc1` (configuration not stated) reads -4.1%; that for `CC(NC(=O)COc1ccccc1)C(=O)NC1=NCCS1` (configuration not stated), 5.2%.
For the compound `O=C(Cc1nn[nH]n1)NCCC1=CCCCC1`, the inhibition is 3.2%.
As for `Cc1ccc(Nc2cc(=O)n(C3CCCCC3)c(=O)[nH]2)cc1C`, the inhibition was -0.5%.
In the case of `COc1ccc(/C(O)=C2/C(=O)C(=O)N(CC3CCCO3)C2c2ccc(OC)c(OC)c2)cc1` (configuration not stated) it was -7.5%; in that of `CCOc1ccc(C2C(C(=O)NC)=C(C)Nc3nc4ccccc4n32)cc1OC` (configuration not stated), -2.9%; in that of `CCOC(=O)c1cnc(-n2nc(C)cc2C)nc1Nc1cccc(C(C)=O)c1`, 9%.
As to `COc1ccc(NC(=O)C2CCCN(S(=O)(=O)c3cccc4cccnc34)C2)cc1` (configuration not stated), the inhibition was -6%.
`c1cc(-c2nn[nH]n2)ccc1CN1CCCCC1`: the inhibition is -4.3%.
